“And” between values parts separate entries of the source, which are not always exact repeats. Identical values can stand only once. Inconclusive results are not listed. Where a call stands in place of a potency, no number is given. More than one record can exist for a structure, and the calls need not agree. The source made the active and inactive calls. Unless noted, calls follow the shape of the dose curve; as a rule, active = well fitted curve in the direction sought with a large enough effect in the repeat runs; inconclusive = weak or mixed curves; inactive = no such curve, though single readings can be large; an effect the other way counts as inactive or inconclusive.
Legend:
[1] = qHTS assay for identifying genotoxic compounds that show differential cytotoxicity against isogenic chicken DT40 cell lines with known DNA damage response pathways - wild type cell line (AID 743012); also: nearly all actives have a fitted effect of over 60% in size; also: potency is read from the fitted curve at half-maximal effect
How it was run: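 First, wild type DT40 cells were plated at 300 per well and equilibrated about 0.5 h at 37 C/5% CO2. Next, compounds in DMSO were added and exposure lasted 40 h. Finally, CellTiter-Glo was added for 30 min at room temperature and luminescence recorded.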

[2] = qHTS assay for identifying genotoxic compounds that show differential cytotoxicity against isogenic chicken DT40 cell lines with known DNA damage response pathways - Rev3 mutant cell line (AID 743014); also: nearly all actives have a fitted effect of over 55% in size; also: potency is read from the fitted curve at half-maximal effect
[3] = qHTS assay for identifying genotoxic compounds that show differential cytotoxicity against isogenic chicken DT40 cell lines with known DNA damage response pathways - Rad54/Ku70 mutant cell line (AID 743015); also: nearly all actives have a fitted effect of over 60% in size; also: potency is read from the fitted curve at half-maximal effect
[4] = qHTS assay to identify small molecule antagonists of the androgen receptor (AR) signaling pathway - cell viability counter screen (AID 743033; also: nearly all actives have a fitted effect of over 45% in size)
[5] = qHTS assay to identify small molecule antagonists of the androgen receptor (AR) signaling pathway using the MDA cell line - cell viability counter screen (AID 743041; also: nearly all actives have a fitted effect of over 45% in size; also: potency is read from the fitted curve at half-maximal effect)
How it was run: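 MDA-kb2 AR-luc human breast carcinoma cells (MMTV-luciferase, AR/GR responsive) were treated with compounds plus R1881 agonist for 16 h at 37 °C. Viability was read as CellTiter-Fluor fluorescence in the same wells as the reporter assay.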

[6] = qHTS assay to identify small molecule antagonists of the thyroid receptor (TR) signaling pathway - cell viability counter screen (AID 743064); also: nearly all actives have a fitted effect of over 50% in size; also: potency is read from the fitted curve at half-maximal effect
How it was run: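 Rat GH3 pituitary tumor cells stably expressing two TR response elements driving luciferase were plated, rested 4 h, then dosed with library compounds and T3 (1 nM final). After 23.5 h at 37 °C, CellTiter-Fluor was added for 30 min and fluorescence recorded.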

[7] = qHTS assay to identify small molecule antagonists of the thyroid receptor (TR) signaling pathway (AID 743065); also: nearly all actives have a fitted effect of over 55% in size; also: potency is read from the fitted curve at half-maximal effect
How it was run: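 GH3.TRE-Luc rat pituitary cells carrying two TR response elements driving luciferase were plated for 4 h, given compound plus 1 nM T3 (final), and incubated 23.5 h at 37 C. ONE-Glo luminescence measured reporter inhibition; CellTiter-Fluor fluorescence tracked cytotoxicity.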

[8] = tested on: thyroid hormone receptor (rat, GH3 cells); experiment: qHTS assay to identify small molecule agonists of the thyroid receptor (TR) signaling pathway (AID 743066; calls by dose curve)
[9] = qHTS assay to identify small molecule antagonists of the estrogen receptor alpha (ER-alpha) signaling pathway - cell viability counter screen (AID 743074; calls by dose curve;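 also: HEK293 cells carrying ER-alpha-UAS-bla reporter stimulated with 17beta-estradiol; nearly all actives have a fitted effect of over 45% in size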)
[10] = qHTS assay to identify small molecule antagonists of the estrogen receptor alpha (ER-alpha) signaling pathway using the BG1 cell line - cell viability counter screen (AID 743081);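 also: compound given together with 17beta-estradiol as the ER stimulus; nearly all actives have a fitted effect of over 45% in size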; also: potency is read from the fitted curve at half-maximal effect
Aromatase (Homo sapiens) = Aromatase (Homo sapiens) (UniProt P11511); experiment: qHTS assay to identify aromatase inhibitors (AID 743083); also: nearly all actives have a fitted effect of over 55% in size; also: potency is read from the fitted curve at half-maximal effect
[11] = qHTS assay to identify small molecule antagonists of the glucocorticoid receptor (GR) signaling pathway - cell viability counter screen (AID 720693); also: nearly all actives have a fitted effect of over 55% in size
[12] = target: Androgen receptor (Homo sapiens) (UniProt P10275); experiment: qHTS assay to identify small molecule agonists of the androgen receptor (AR) signaling pathway using the MDA cell line (AID 743040; also: nearly all actives have a fitted effect of over 20% in size)
How it was run: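 MDA-kb2 breast carcinoma cells stably carrying an MMTV-driven luciferase reporter (AR- and GR-responsive) were seeded and held 5 h at 37C, 0% CO2, then exposed to compounds in DMSO for 16 h. Luminescence was read 30 min after ONE-Glo addition.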

[13] = target: Estrogen receptor (Homo sapiens) (UniProt P03372); experiment: qHTS assay to identify small molecule agonists of the estrogen receptor alpha (ER-alpha) signaling pathway (AID 743075; calls by dose curve;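 also: HEK293 GripTite cells with ER-alpha and UAS-driven beta-lactamase reporter; potency is read from the fitted curve at half-maximal effect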)
[14] = target: Estrogen receptor (Homo sapiens) (UniProt P03372); experiment: qHTS assay to identify small molecule agonists of the estrogen receptor alpha (ER-alpha) signaling pathway using the BG1 cell line (AID 743079); also: nearly all actives have a fitted effect of over 20% in size
[15] = qHTS assay to identify small molecule antagonists of the estrogen receptor alpha (ER-alpha) signaling pathway using the BG1 cell line (AID 743080; calls by dose curve;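 also: BG1 cells stimulated with 17beta-estradiol alongside compound; nearly all actives have a fitted effect of over 25% in size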); settings: BG1Luc4E2 ERE-luciferase antagonist mode, luminescence; activity change, negative = inhibition: at 70.3 µM (top of the series)
How it was run: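 Endogenous full-length ER-alpha in BG1-Luc-4E2 cells drives a stably integrated 4×ERE luciferase gene; compounds were tested against 17beta-estradiol over 21.5 h, with luminescence and multiplexed viability fluorescence recorded.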

[16] = target: Androgen receptor (Homo sapiens) (UniProt P10275); experiment: qHTS assay to identify small molecule antagonists of the androgen receptor (AR) signaling pathway using the MDA cell line (AID 743042; also: nearly all actives have a fitted effect of over 55% in size)
How it was run: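 MDA-kb2 cells (human breast carcinoma, stably carrying an MMTV-luciferase reporter responsive to AR and GR) were plated at 3,000 cells/well and preincubated 5 hr at 37C, then given compound plus R1881 agonist for 16 h. ONE-Glo luminescence was read.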

Chain of Aromatase (Homo sapiens) (P11511 whole entry, looked up): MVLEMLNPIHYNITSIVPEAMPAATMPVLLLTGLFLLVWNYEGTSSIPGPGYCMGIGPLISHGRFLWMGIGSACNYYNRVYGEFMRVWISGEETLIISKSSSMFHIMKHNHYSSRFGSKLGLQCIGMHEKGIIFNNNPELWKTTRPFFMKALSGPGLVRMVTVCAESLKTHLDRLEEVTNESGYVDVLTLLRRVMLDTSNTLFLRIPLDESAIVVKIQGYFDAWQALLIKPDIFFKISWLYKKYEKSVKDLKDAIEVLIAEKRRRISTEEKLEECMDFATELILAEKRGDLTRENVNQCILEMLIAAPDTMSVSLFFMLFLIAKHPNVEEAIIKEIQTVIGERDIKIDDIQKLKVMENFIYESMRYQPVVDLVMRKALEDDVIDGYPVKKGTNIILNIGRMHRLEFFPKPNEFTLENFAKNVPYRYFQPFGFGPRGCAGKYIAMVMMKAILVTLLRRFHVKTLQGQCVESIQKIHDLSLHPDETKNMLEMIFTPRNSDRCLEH
Chain of Androgen receptor (Homo sapiens) (P10275 whole entry, looked up): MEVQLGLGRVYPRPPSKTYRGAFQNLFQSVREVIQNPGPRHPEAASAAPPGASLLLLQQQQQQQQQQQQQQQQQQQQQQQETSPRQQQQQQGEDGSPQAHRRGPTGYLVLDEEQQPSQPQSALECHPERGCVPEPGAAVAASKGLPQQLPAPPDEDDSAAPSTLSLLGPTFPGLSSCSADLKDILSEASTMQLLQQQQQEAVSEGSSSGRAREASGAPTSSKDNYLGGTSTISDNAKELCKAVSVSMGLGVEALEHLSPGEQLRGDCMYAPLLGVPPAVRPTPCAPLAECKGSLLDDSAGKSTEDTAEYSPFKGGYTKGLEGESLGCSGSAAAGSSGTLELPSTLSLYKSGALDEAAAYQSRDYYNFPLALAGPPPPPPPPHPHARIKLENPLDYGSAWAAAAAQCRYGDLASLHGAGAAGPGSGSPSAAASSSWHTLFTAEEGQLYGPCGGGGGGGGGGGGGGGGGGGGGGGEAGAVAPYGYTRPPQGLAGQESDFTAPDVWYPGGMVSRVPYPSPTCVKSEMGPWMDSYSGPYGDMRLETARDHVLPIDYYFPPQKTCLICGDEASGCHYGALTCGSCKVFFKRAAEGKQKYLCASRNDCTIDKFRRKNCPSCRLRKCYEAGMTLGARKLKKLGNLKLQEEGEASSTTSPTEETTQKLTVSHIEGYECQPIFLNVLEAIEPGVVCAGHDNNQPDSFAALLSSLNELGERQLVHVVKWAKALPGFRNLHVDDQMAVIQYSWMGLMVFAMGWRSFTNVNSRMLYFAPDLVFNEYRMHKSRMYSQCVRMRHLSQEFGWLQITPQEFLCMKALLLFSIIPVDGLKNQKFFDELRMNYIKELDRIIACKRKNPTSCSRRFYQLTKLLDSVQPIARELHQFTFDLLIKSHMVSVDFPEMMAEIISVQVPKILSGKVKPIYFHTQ
Chain of Estrogen receptor (Homo sapiens) (P03372 whole entry, looked up): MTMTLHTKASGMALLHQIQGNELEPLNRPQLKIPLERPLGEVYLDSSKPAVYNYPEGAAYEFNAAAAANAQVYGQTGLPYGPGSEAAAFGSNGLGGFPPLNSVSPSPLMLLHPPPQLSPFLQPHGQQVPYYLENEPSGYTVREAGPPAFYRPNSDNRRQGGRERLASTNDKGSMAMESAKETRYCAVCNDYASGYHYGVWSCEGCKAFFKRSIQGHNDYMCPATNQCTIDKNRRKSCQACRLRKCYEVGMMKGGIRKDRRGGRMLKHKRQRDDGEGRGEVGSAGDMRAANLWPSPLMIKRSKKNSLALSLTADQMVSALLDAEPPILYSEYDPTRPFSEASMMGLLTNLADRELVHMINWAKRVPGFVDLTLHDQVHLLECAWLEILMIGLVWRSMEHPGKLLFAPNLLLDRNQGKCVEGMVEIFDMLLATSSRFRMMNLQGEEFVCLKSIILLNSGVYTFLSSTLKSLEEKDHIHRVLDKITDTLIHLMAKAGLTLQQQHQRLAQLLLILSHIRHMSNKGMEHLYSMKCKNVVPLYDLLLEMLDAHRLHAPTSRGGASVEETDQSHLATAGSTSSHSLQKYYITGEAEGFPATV

**Q.** With `C/C=C/C=C/C(=O)O` as the molecule, how does the Potency [1] read?
**A.** inactive and 61.1 µM (active)

**Q.** What about the Potency [2] of the same molecule?
**A.** inactive

**Q.** What about the Potency [3] of the same molecule?
**A.** inactive and 61.1 µM (active)

**Q.** What about the Potency [4] of the same molecule?
**A.** inactive

**Q.** What about the Potency [5] of the same molecule?
**A.** inactive

**Q.** And the Potency [6]?
**A.** inactive

**Q.** What about the Potency [7] of the same molecule?
**A.** inactive

**Q.** What about the Potency [8] of the same molecule?
**A.** inactive

**Q.** And the Potency [9]?
**A.** inactive

**Q.** And the Potency [10]?
**A.** inactive

**Q.** And the Potency (Aromatase (Homo sapiens))?
**A.** inactive

**Q.** Which Potency [11] does the source give for `COc1cccc(O)c1O` here?
**A.** inactive

**Q.** And the Potency [2]?
**A.** 25.3 µM (active)

**Q.** What about the outcome [12] of the same molecule?
**A.** inactive

**Q.** What about the Potency [6] of the same molecule?
**A.** inactive

**Q.** And the Potency [8]?
**A.** inactive

**Q.** What about the Potency [9] of the same molecule?
**A.** inactive

**Q.** And the Potency [13]?
**A.** 50.7 µM [activator] (active)

**Q.** What about the Potency [14] of the same molecule?
**A.** inactive

**Q.** And the Potency [15]?
**A.** inactive

**Q.** What about the Potency (Aromatase (Homo sapiens)) of the same molecule?
**A.** 35.7 µM (active)

**Q.** With `Nc1c(N=Nc2ccc(-c3ccc(N=Nc4cc(S(=O)(=O)O)c5ccccc5c4N)cc3)cc2)cc(S(=O)(=O)O)c2ccccc12` as the molecule, how does the Potency [1] read?
**A.** inactive and 6.85 µM (active)

**Q.** And the Potency [2]?
**A.** inactive and 34.3 µM (active)

**Q.** What about the Potency [3] of the same molecule?
**A.** 54.4 µM (active)

**Q.** And the Potency [4]?
**A.** inactive

**Q.** And the Potency [5]?
**A.** 26.6 µM (active) and 30.6 µM (active)

**Q.** And the Potency [6]?
**A.** 16.8 µM (active) and 27.3 µM (active)

**Q.** And the Potency [7]?
**A.** 10.6 µM (active) and 30.6 µM (active)

**Q.** And the Potency [8]?
**A.** inactive

**Q.** What about the Potency [9] of the same molecule?
**A.** inactive

**Q.** What about the Potency [10] of the same molecule?
**A.** 13.3 µM (active) and 24.3 µM (active)

**Q.** Which results are given for `Oc1ccccc1`?
**A.** Potency [11]: inactive; Potency [1]: inactive; Potency [2]: inactive; Potency [3]: inactive; Potency [4]: inactive; Potency [6]: inactive; Potency [9]: inactive; Potency [10]: inactive; Potency (Aromatase (Homo sapiens)): inactive

**Q.** For `O=C(Nc1ncc([N+](=O)[O-])s1)c1cccs1`, which outcome [12] is on record?
**A.** inactive

**Q.** What about the Potency [16] of the same molecule?
**A.** inactive

— PubChem BioAssay (Tox21)
